Out of some 310,000 compounds screened, about 14,000 (4.5%) showed an effect of 50% or more. The effect is printed as a negative number. Many of the other results were omitted from the sample, so strong results are more common in it than they were.
Biological target: human ether-à-go-go-related gene (hERG) potassium channel (human, UniProt Q12809)
Assay: primary screen, population patch clamp on CHO cells stably expressing hERG; higher = less effect of the substance
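Further: peak tail current of the secondary pulse compared with the same well before compound.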

human ether-à-go-go-related gene (hERG) potassium channel, sequence (Q12809 whole entry, looked up): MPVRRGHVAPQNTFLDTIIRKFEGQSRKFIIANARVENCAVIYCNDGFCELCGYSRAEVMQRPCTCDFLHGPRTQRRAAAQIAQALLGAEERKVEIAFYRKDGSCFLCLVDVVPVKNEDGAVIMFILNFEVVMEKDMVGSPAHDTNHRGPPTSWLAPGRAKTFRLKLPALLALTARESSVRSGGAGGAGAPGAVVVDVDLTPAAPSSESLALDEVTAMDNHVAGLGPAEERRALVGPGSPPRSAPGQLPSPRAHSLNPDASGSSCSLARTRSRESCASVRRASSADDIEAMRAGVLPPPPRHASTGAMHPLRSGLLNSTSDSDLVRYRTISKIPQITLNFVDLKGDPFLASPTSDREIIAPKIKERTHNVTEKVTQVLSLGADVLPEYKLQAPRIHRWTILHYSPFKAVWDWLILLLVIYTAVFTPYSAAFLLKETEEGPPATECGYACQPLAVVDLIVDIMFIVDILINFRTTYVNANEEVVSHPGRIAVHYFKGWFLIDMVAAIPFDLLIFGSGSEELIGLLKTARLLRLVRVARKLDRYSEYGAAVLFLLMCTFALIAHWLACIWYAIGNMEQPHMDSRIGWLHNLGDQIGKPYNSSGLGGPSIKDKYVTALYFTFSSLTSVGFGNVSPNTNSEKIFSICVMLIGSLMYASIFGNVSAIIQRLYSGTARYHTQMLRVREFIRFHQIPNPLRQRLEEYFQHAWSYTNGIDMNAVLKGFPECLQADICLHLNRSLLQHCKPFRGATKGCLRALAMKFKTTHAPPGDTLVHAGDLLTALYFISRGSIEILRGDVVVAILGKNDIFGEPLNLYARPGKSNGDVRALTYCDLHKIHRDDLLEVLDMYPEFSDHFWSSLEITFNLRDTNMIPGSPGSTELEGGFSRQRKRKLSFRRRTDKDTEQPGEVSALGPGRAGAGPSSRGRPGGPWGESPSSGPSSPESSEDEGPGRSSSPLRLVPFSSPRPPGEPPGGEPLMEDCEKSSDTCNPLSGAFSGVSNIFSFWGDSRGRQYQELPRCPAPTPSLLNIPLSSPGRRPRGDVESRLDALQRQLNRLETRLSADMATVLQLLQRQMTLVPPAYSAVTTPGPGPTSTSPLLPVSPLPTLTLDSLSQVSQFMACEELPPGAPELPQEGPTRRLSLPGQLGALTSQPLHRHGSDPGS

Row | Structure (SMILES) | hERG current change (%, negative = inhibition) at 10uM [%]
1 | COC(=O)c1sc(NC(=O)COc2cccnc2[N+](=O)[O-])c(C(=O)OC)c1C | 3.81
2 | COCCN(Cc1ccccc1)C(=O)c1cccc(S(=O)(=O)N2CCCc3ccccc32)c1 | -21.2
3 | CN(CC(=O)Nc1ccc2c(c1)OCO2)S(=O)(=O)c1ccc(F)cc1 | -4.45
4 | COc1ccc(N2CCN(C(=O)COc3ccc4c(C)cc(=O)oc4c3C)CC2)cc1 | 20.6
5 | Cc1ccc(-c2cc(-c3ccccc3)nc(N(C)N)n2)cc1 | 16.7
6 | COc1ccccc1NC(=O)c1ccccc1NC(=O)c1cc(Cl)ccc1NC(=O)c1ccco1 | 2.97
7 | Cc1ccc(CSc2nc3ccncc3n2CC(=O)Nc2cc(C)cc(C)c2)cc1 | 7.38
8 | COc1ccc(NC(=S)N(CCN(C)C)C(C)c2ccco2)cc1Cl (stereo not shown) | -36.3
9 | Cc1cc(N2CCN(C)CC2)n2cc(-c3ccc(F)cc3)nc2n1 | -87.6
10 | CC[n+]1c(/C=C/N(C)c2ccccc2)sc2ccc(Cl)cc21.[O-][Cl+3]([O-])([O-])[O-] | -62.6
11 | CC(CSc1nnnn1-c1ccccc1)Cn1c(N2CCN(C)CC2)nc2c1c(=O)[nH]c(=O)n2C (stereo not shown) | -43.6
12 | CC1(C(=O)N2CCC(CC3CC(c4cccc(Br)c4)=NO3)(C(=O)NCC3CCCCC3)CC2)CC1 (stereo not shown) | -20.1
13 | O=C(c1cccs1)N(Cc1cc2ccccc2[nH]c1=O)c1ccccc1 | -11.8
14 | Fc1ccc2nc(Nc3nc4c(s3)CCCC4)sc2c1 | 3.62
15 | N#Cc1ccc(CN2CCN(C(=O)c3ccccc3)CC2)c(Cl)c1 | -33.2
16 | Cc1ccc(S(=O)(=O)N2CCC(C(=O)NCCCN3CCCC3=O)CC2)cc1C | 7.98
17 | O=C(NCCc1ccccn1)c1cc(-c2ccc(Cl)cc2)nc2ccccc12 | -19.6
18 | C1CCN(Cc2nnnn2C2CCCC2)CC1 | 11.4
19 | N#CCCN1CCN(C(CNS(=O)(=O)c2ccc(Cl)cc2)c2ccccc2)CC1 (stereo not shown) | -34.2
20 | CC(=O)NS(=O)(=O)c1ccc(NC(=O)/C=C/c2cn(-c3ccccc3)nc2-c2ccccc2)cc1 | 34
21 | Cc1ccc(S(=O)(=O)c2nc(NCCN(C)C)sc2Cl)cc1 | -69.5
22 | CC(C)N(N=Nc1ccc([N+](=O)[O-])cc1)C(C)C | 8.18

Row | Structure (SMILES) | hERG current change (%, negative = inhibition) at 10uM [%]
23 | Cc1onc(-c2c(F)cccc2Cl)c1C(=O)OCc1cnc(Cl)s1 | -3.61
24 | COc1cc(NC(=O)Cn2cnc(S(=O)(=O)N3CCC(C)CC3)c2)cc(OC)c1OC | 20.6
25 | CCN(CC)C(=O)C1CCCN(Cc2cccc(F)c2)C1 (stereo not shown) | 7.43
26 | COc1ccc(OC)c(-c2csc(NC(=O)C3c4ccccc4Oc4ccccc43)n2)c1 | -5.7
27 | COc1ccc(/C=C/C(=O)c2ccc[nH]2)c(OC)c1OC | -4.89
28 | COc1cc(OC)c(C(=O)Nc2cccc(C(C)=O)c2)cc1OC | -9.08
29 | CCCCN(C(=O)CN1CC(C)OC(C)C1)c1c(N)n(CC(C)C)c(=O)[nH]c1=O (stereo not shown) | 9.06
30 | Cc1ccc(NC(=O)CN2CCN(Cc3ccccc3)CC2)cc1F | -71.2
31 | CCc1ccc(OCC(=O)N2CCN(c3ccccc3F)CC2)cc1 | 20.2
32 | CCCN1CCN(C(=O)c2oc3ccccc3c2NC(=O)C2CC2)CC1 | -42.6
33 | Cn1c(-c2ccc(F)cc2)cnc1NCc1ccc(C#N)cc1 | -73.7
34 | CCN(CC)C(=S)Nc1ccc(OC(F)F)cc1 | -28.6
35 | Cc1ccccc1C1CCCN(Cc2nc(CC3CC3)no2)C1 (stereo not shown) | -12.7
36 | CCN(CCn1cccn1)C(=O)C1CCC(=O)N(CCN2CCOCC2)C1 (stereo not shown) | 6.14
37 | CC(C)(C)c1ccc(CS(=O)CC(O)CO)cc1 (stereo not shown) | 19.3
38 | COc1ccc(S(=O)(=O)N2CCOCC2)cc1NC(=O)c1sccc1C | -3.22
39 | CCS(=O)(=O)Nc1ccc(Cc2ccncc2)cc1 | -0.00702
40 | CC(C)CCN1C(Nc2ccccc2)=NC[C@@H]1CC(C)C | -33.4
41 | Cc1c(C)n(-c2ccccc2)c2ncnc(NCCN(C)C)c12 | -4.04
42 | CCC(CO)NCc1ccc(OCC(=O)Nc2cccc(C(F)(F)F)c2)c(OC)c1 (stereo not shown) | -43.6
43 | CCOc1ccc(N2C(=O)CC(N3CCC(O)(c4ccc(Br)cc4)CC3)C2=O)cc1 (stereo not shown) | -49.1
44 | CCOc1ccc(Br)cc1C1C(C(=O)OC)=C(N)Oc2cc(N(C)C)ccc21 (stereo not shown) | 21.4

Row | Structure (SMILES) | hERG current change (%, negative = inhibition) at 10uM [%]
45 | Cl.O=[N+]([O-])c1ccc(N2CCN(Cc3ccccc3)CC2)nc1 | -59
46 | OC(COc1ccc2ccccc2c1)CN1CCCC1 (stereo not shown) | -19.1
47 | O=C1CCC([N+](=O)[O-])C(c2ccc(-c3ccccc3)cc2)N1 (stereo not shown) | -11.3
48 | COc1ccc(N(C)C(=O)c2cc3c(s2)-c2ccccc2S(=O)(=O)C3)cc1 | -39.9
49 | N#CCC(=O)NNc1c([N+](=O)[O-])cc(C(F)(F)F)cc1[N+](=O)[O-] | 28.8
50 | Cc1oc(-c2cccs2)nc1CN1CCC(c2ccccc2)CC1 | -66.5
51 | Cc1ccc(C(=O)C2=C(O)C(=O)N(Cc3cccnc3)C2c2cccc([N+](=O)[O-])c2)o1 (stereo not shown) | -9.76
52 | COc1cccc(NC(=O)COc2ccc(C(=O)N3CCN(C)CC3)cc2)c1 | 15.8
53 | COc1ccccc1NC(=O)/C(C#N)=C/c1ccc(OCCN2CCOCC2)c(OC)c1 | -6.48
54 | COc1ccc(C(=O)C2CCN(C(=O)c3ccc(F)cc3)CC2)cc1 | -28.5
55 | Cc1noc(C)c1COc1ccc(C(=O)OCC(N)=O)cc1 | 18
56 | COc1cccc(CN(C)C(=O)CNC(=O)c2ccc3c(c2)OCO3)c1OC | 15.3
57 | Cc1ccc2nc(-c3ccccc3)cc(C(=O)NCCCn3ccnc3)c2c1 | -40.7
58 | CNC(=S)NNC(=O)c1ccc(N(C)C)cc1 | 0.516
59 | Cc1nc([N+](=O)[O-])c(N2CCOCC2)n1Cc1ccccc1 | 9.64
60 | Cc1ccc(S(=O)(=O)N/N=C/c2cn(C)nc2C)cc1 | -2.68
61 | CN(CCC#N)C(=O)COC(=O)c1ccccc1C(=O)c1ccc(Cl)c([N+](=O)[O-])c1 | -0.749
62 | Fc1ccc(CSc2nnc3ccc(-c4ccncc4)nn23)cc1 | -70.1
63 | CCOC(=O)CCCCC(=O)c1[nH]c(=O)[nH]c1CN1CCOCC1 | 20
64 | N#Cc1c(SCC(=O)N2CCCCC2)nsc1SCC(=O)N1CCCCC1 | 16.5
65 | O=C(CCc1nc2ccccc2c(=O)[nH]1)NNC(=O)COc1ccc(Br)cc1 | 6.48
66 | O=C(CCNC(=O)c1ccc([N+](=O)[O-])cc1)Nc1ccccc1N1CCCCC1 | -34.9

Row | Structure (SMILES) | hERG current change (%, negative = inhibition) at 10uM [%]
67 | Cn1c(-c2sc3cc(C(F)(F)F)cnc3c2-c2ccccc2)n[nH]c1=S | 20.1
68 | COc1ccccc1NC(=O)CN1CCN(C(=O)c2ccco2)CC1 | -22
69 | CCN(CC(=O)NCc1cccs1)S(=O)(=O)c1cccc(C(C)=O)c1 | 0.039
70 | CCCCN(CC)S(=O)(=O)c1ccc(C(=O)Nc2nnc(-c3cccs3)o2)cc1 | -8.71
71 | Cc1cccn2c(=O)c3cc(C(=O)NCc4ccc(F)cc4)c(=N)n(CC4CCCO4)c3nc12 (stereo not shown) | -74
72 | CC(Oc1ccc2ccc(=O)oc2c1)C(=O)NC1CCN(Cc2ccccc2)CC1 (stereo not shown) | -75
73 | O=C(Nc1ccc(Cl)cc1)c1cc2c(cc1O)[nH]c1ccccc12 | 21
74 | CCN(CC)CCCN=Cc1c(-c2ccccc2)[nH]n(-c2nc3ccccc3s2)c1=O | -78.2
75 | Cc1cccc(N(CC(=O)N2CCCC2)S(=O)(=O)c2ccccc2)c1 | -34.7
76 | COc1cc(OC)c(OC)cc1CN1CCN(c2ccc(F)cc2)CC1 | -68.5
77 | OCC1(Cc2ccccc2C(F)(F)F)CCN(Cc2ccccc2)CC1 | -41.3
78 | O=C(CC1CCCCC1)Nc1ccccc1-c1ccccc1 | 6.47
79 | Cc1ccc(S(=O)(=O)N(CC2CO2)c2cc(Cl)ccc2Cl)cc1 (stereo not shown) | -6.93
80 | Cc1cc(C)n(CC(C)NCc2cn[nH]c2-c2ccc(C)c(C)c2)n1 (stereo not shown) | -35.7
81 | COc1cccc(NC(=O)CSc2nc3ccccc3c(=O)n2CCCC(=O)NCCCN2CCOCC2)c1 | -59.8
82 | CCN(CC)CCn1c2c(c(SCC(=O)Nc3ccccc3Cl)nc1=O)CCCC2 | -55.6
83 | O=C(NC1CCCc2ccccc21)C1CCN(c2c3c(nc4ncnn24)CCC3)CC1 (stereo not shown) | -31.3
84 | CCOC(=O)N1CCN(C(=O)c2ccc3c(c2)N(C)C(=O)/C(=C\c2ccc(OCC)c(OC)c2)S3)CC1 | -32.5
85 | O=C(CN(Cc1ccccc1)C(=O)CNS(=O)(=O)c1ccccc1)NCc1ccco1 | -0.255
